This is an account of results in ChEMBL document CHEMBL3988442, “University of Dundee, Small-Polar-MMV Screening Library” (2021).

Each structure is given as a SMILES string. Among all 53,000 compounds or so, about 900 (1.7%) showed an effect of 50% or more. Many of the other results were omitted from the sample, so strong results are more common in it than they were.

The test system of the assay is Mycobacterium tuberculosis. As to the kind of experiment: Cornell - Phenotypic assay to identify agents that inhibit growth of Mycobacterium tuberculosis. It counts as functional. Also on record: scale not given: direction of the effect not stated beside the values. As to conditions: 10 mM as filed; unlikely as a test dose.
For the molecule `O=c1[nH]c(CCN2CCCC(Cn3cncn3)C2)nc2ccccc12` (stereo not given), the “Percent Effect” value is 33.45%.

Take `O=C(c1cc(C2CC2)[nH]n1)N1CCN(Cc2ccc3c(c2)OCO3)CC1`: the “Percent Effect” value is listed as 83.19%.

Regarding `CCN(C)S(=O)(=O)N(CC)Cc1ccc2c(c1)OCO2`, the “Percent Effect” value is recorded as 26.78%.

Turning to `CN1CCCC(c2cccc(-c3ccccc3F)n2)C1` (stereo not given), the “Percent Effect” value stood at 55.32%.

In the case of `CC(C)NC(=O)c1csc(NC2CC2)n1`, the “Percent Effect” value is 29.51%.

Regarding `Cn1cc(CN2CCC(c3ccncc3)CC2)cn1`, the “Percent Effect” value is 9.056%.

As for `Cc1nccn1-c1ccc(C(=O)NCC(F)(F)F)nn1`, the “Percent Effect” value is given as 18.88%.

Take `O=C(Nc1ccc(OCc2cccc(F)c2)c(F)c1)C1COCCO1` (stereo not given): the “Percent Effect” value stood at 18.87%.

As for `Cc1cc(-c2ccc(=O)n(CCNC(=O)C3CC3)n2)c(C)o1`, the “Percent Effect” value was found to be 55.53%.

Regarding `CS(=O)(=O)c1snnc1C1CCN(Cc2cccc(O)c2)CC1`, the “Percent Effect” value is listed as -3.307%.

With `CCc1ncnc(N2CCOCC2C2CC2)c1F` (stereo not given), the “Percent Effect” value worked out at 0.2478%.

Take `CN(C)C(=O)c1cncnc1-c1ccc(CNC(=O)C2CC2)cc1`: the “Percent Effect” value worked out at 37.26%.

For `N#Cc1ccc(C(=O)N2CCC3(CC2)CC3)cc1`, the “Percent Effect” value was -6.813%.

For the molecule `CN(CCc1nccs1)C(=O)CC1(O)CCCCC1`, the “Percent Effect” value is on record as 19.59%.

For `O=C(Cc1ccn[nH]1)N1CCc2cc(Br)sc2C1`, the “Percent Effect” value is 17.86%.

With `Cl.O=C(CCN1CCCCC1)Nc1c2c(cc3c1CCC3)CCC2`, the “Percent Effect” value came to -6.194%.

Regarding `CCC1c2ccccc2CCN1CCNS(C)(=O)=O` (stereo not given), the “Percent Effect” value is -0.3963%.

In the case of `COc1ccc(-n2cnc(Cl)c2CO)cc1`, the “Percent Effect” value turned out to be 11.93%.

In the case of `CCc1nc(NS(=O)(=O)c2cccc(F)c2C)no1`, the “Percent Effect” value is on record as 37.51%.

Consider `Clc1ccc(OCCNC2(c3ccc(Br)cc3)CCOCC2)cc1`, for which the “Percent Effect” value was 68.56%.

In the case of `COc1ccccc1CCN1CCCC(CN(C)Cc2ccc(C)o2)C1` (stereo not given), the “Percent Effect” value stood at 14.72%.

`O=C(O)C(F)(F)F.c1cncc(-c2ccc3c(c2)C2(CC3)CCN(c3nncs3)CC2)c1`: the “Percent Effect” value amounted to 85.45%.

For the molecule `CNS(=O)(=O)CC(=O)N1CCCc2cc(Br)ccc21`, the “Percent Effect” value worked out at -18.99%.

Take `Cc1nc(C)n(CC2CCCN2Cc2cccc3c2OCCO3)n1` (stereo not given): the “Percent Effect” value was -6.241%.

As to `CCCOC1CCCN(Cc2nc(-c3ccc(F)cc3F)oc2C)C1` (stereo not given), the “Percent Effect” value was 18.51%.

As to `CC(C)CC(=O)Nc1ccccc1Oc1ccsc1C(=O)O`, the “Percent Effect” value is 8.037%.

Take `CCNC(=O)[C@@H]1C[C@@H](NC(=O)c2cc(C)on2)CN1Cc1ccccn1`: the “Percent Effect” value is reported as -5.653%.

Regarding `C=C(C)COc1ccccc1C(=O)NCc1nc(C)cc(=O)[nH]1`, the “Percent Effect” value is 11.83%.

For the molecule `Cc1cc(C(=O)N2CC[C@H]3[C@@H]2CCC(=O)N3c2ccccc2)no1`, the “Percent Effect” value was 0.08428%.

Take `CCCN(C(=O)c1ccncc1)c1nc2c(s1)CCc1c-2cnn1C`: the “Percent Effect” value is reported as 54%.

As to `COc1ccc(S(=O)(=O)N2CCOC(C)(C(N)=O)C2)cc1` (stereo not given), the “Percent Effect” value came to 55.81%.

Turning to `Cc1cccc2c1C(=O)NC1(CCOCC1)N2`, the “Percent Effect” value is 17.55%.

In the case of `CN1C(=O)C2(CC(=O)Nc3c2cnn3C(C)(C)C)c2ccccc21` (stereo not given), the “Percent Effect” value was found to be 16.17%.

`CC1CCN(C(=O)C2CC(=O)N(c3cnn(C(C)C)c3)C2)CC1` (stereo not given): the “Percent Effect” value was -3.187%.

For `CC(C)c1ncc2c(n1)CN(Cc1nc(-c3cccs3)no1)CC2`, the “Percent Effect” value is given as 53.42%.

As for `C[C@@H]1CN(C2CCN(Cc3nn(C)c4cccc(Cl)c34)CC2)C[C@H](C)O1`, the “Percent Effect” value was -20.95%.

`Cc1noc(C)c1CNC(=O)Nc1ccc(N2CCSCC2)cc1`: the “Percent Effect” value was determined as 104.5%.

As for `CCc1nnc2n1CCN(Cc1nnc(-c3occc3C)o1)C2`, the “Percent Effect” value was -3.481%.

For `O=C(O)C(F)(F)F.O=C1[C@H]2CN(CC3CC3)C[C@H]2CN1Cc1cccc(F)c1`, the “Percent Effect” value is reported as 9.244%.

In the case of `COc1ccc(C(C)NCCc2ccc(NC(C)=O)cc2)cc1F` (stereo not given), the “Percent Effect” value is given as -10.02%.

As for `CC1(c2ccccc2)CCCN(Cc2cncn2C2CCCC2)C1` (stereo not given), the “Percent Effect” value came to 105.1%.

For the molecule `O=C(CNc1ccc(OC2CCOC2)cc1)NCc1cccs1` (stereo not given), the “Percent Effect” value is on record as 8.02%.

For the molecule `Cc1nnc(Nc2cccc(C3CCCN(Cc4ncc[nH]4)C3)n2)s1` (stereo not given), the “Percent Effect” value stood at -14.35%.

As to `COc1cccc(-c2cc(C(=O)N3N=C(C)CC3(O)C(F)(F)F)[nH]n2)c1` (stereo not given), the “Percent Effect” value is 58.69%.

As to `Cc1ncc(-c2ccnc(NCCc3ccc(F)cc3)n2)c(=O)[nH]1`, the “Percent Effect” value amounted to -5.112%.

As for `CSCCC(NC(N)=O)C(=O)NCc1c(C)nn(-c2ccccc2)c1C` (stereo not given), the “Percent Effect” value is reported as -4.034%.

Regarding `CC(C)c1nn(C)c(N(C)C)c1CNC1CCN(CC2CC2)CC1`, the “Percent Effect” value is 58.14%.

In the case of `O=S(=O)(Nc1c(F)cccc1N1CCCC1)c1cncc(F)c1`, the “Percent Effect” value is 35.26%.

For the molecule `Cc1cccc(C(=O)N2C[C@@H](OCc3ccncc3)[C@@H]3OCCC[C@@H]32)n1.O=C(O)C(F)(F)F.O=C(O)C(F)(F)F`, the “Percent Effect” value was 29.52%.

Turning to `C[C@@H](O)CNC(=O)c1nc(Cc2c(Cl)cccc2Cl)no1`, the “Percent Effect” value was 33.25%.
